Laboratory results: PubChem BioAssay (Tox21)
Inconclusive results are not listed. Activity calls are given as the source filed them. Unless noted, the call rests on the fitted dose curve; in most records, active means well fitted curve in the direction sought with a large enough effect in the repeat runs; inconclusive means weak or mixed curves; inactive means no such curve, though single readings can be large; an effect the other way counts as inactive or inconclusive.

Tests used:
[1] = qHTS assay to identify small molecule antagonists of the retinoid acid receptor (RAR) signaling pathway - cell viability counter screen (AID 1159551); further: nearly all actives have a fitted effect of over 35% in size
Summary of the method: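 C3RL4 RARE-luciferase cells, 1,000/well, incubated overnight, then dosed with compound plus 1 uM retinol (final). After 6 hr at 37 C, viability read by CellTiter-Glo ATP luminescence following 30 min at room temperature.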

[2] = qHTS assay to identify small molecule antagonists of the estrogen related receptor (ERR) signaling pathway from Tox21 library - cell viability counter screen (AID 1224834); further: nearly all actives have a fitted effect of over 30% in size; further: potency means the concentration at half of the fitted maximal effect
Summary of the method: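 ERR reporter cells, 2,000 per well, rested 6 h, then exposed to compound in DMSO for 17.5 hours at 37 C. Viability read as fluorescence after 30 min with CellTiter-Fluor.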

[3] = biological target: Luciferin 4-monooxygenase (Photinus pyralis) (UniProt P08659); experiment: qHTS assay to identify small molecule inhibitors of firefly luciferase (AID 1224835); further: nearly all actives have a fitted effect of over 25% in size; further: potency means the concentration at half of the fitted maximal effect
Luciferin 4-monooxygenase (Photinus pyralis), sequence (P08659 whole entry, looked up): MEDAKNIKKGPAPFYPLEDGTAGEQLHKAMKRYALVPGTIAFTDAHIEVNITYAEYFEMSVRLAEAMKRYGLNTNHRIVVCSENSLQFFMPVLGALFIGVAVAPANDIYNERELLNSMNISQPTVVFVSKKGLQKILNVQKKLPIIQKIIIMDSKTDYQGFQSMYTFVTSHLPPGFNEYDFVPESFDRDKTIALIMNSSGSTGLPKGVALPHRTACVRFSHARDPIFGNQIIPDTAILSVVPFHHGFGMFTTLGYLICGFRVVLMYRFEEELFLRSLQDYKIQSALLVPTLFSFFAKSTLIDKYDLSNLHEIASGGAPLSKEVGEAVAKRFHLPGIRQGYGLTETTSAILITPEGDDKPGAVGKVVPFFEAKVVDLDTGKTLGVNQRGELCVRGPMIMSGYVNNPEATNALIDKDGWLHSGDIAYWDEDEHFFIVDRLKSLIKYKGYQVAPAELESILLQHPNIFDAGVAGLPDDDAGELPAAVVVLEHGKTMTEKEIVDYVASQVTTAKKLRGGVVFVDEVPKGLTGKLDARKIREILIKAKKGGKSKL
Summary of the method: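 Biochemical qHTS: compounds run as interplate titrations against purified firefly enzyme, with D-luciferin and ATP each at its KM concentration. Light output recorded by CCD imaging.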

[4] = qHTS assay to identify small molecule agonists of the constitutive androstane receptor (CAR) signaling pathway - cell viability counter screen (AID 1224836); further: nearly all actives have a fitted effect of over 45% in size; further: potency means the concentration at half of the fitted maximal effect
Summary of the method: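 HepG2 cells stably carrying hCAR and a CYP2B6-2.2kb reporter; 15-concentration compounds plus PK11195 (final 0.75 uM), 23 hr at 37 C/5% CO2. Viability read by CellTiter-Fluor fluorescence.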

[5] = biological target: Nuclear receptor subfamily 1 group I member 3 (Homo sapiens) (UniProt Q14994); experiment: qHTS assay to identify small molecule antagonists of the constitutive androstane receptor (CAR) signaling pathway (AID 1224838); further: nearly all actives have a fitted effect of over 40% in size; further: potency means the concentration at half of the fitted maximal effect
Nuclear receptor subfamily 1 group I member 3 (Homo sapiens), sequence (Q14994 whole entry, looked up): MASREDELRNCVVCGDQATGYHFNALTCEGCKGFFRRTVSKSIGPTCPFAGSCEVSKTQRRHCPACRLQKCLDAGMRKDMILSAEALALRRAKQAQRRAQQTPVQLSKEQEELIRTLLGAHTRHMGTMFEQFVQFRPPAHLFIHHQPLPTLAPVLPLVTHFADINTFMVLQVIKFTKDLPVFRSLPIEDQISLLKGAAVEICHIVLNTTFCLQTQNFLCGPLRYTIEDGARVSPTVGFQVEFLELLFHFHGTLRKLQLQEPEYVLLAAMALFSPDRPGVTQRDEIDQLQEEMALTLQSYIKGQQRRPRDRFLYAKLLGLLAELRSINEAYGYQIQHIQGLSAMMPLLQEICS
Summary of the method: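 HepG2 cells stably carrying hCAR and a CYP2B6-2.2kb luciferase reporter, seeded 4 hrs before compound (15 concentrations). Stimulated with 50 nM CITCO for 24 hr at 37 C. ONE-Glo luminescence read after 30 min at room temperature.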

[6] = biological target: Nuclear receptor subfamily 1 group I member 3 (Homo sapiens) (UniProt Q14994); experiment: qHTS assay to identify small molecule agonists of the constitutive androstane receptor (CAR) signaling pathway (AID 1224839); further: nearly all actives have a fitted effect of over 15% in size; further: potency means the concentration at half of the fitted maximal effect
Summary of the method: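 HepG2 cells stably co-transfected with hCAR and a CYP2B6-2.2kb luciferase reporter; compounds at 15 concentrations with 0.75 uM PK11195 present. After 24 hr at 37 C, luciferase read by ONE-Glo luminescence.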

[7] = qHTS assay to identify small molecule antagonists of the estrogen related receptor signaling pathway with the pleiotropic PPARgamma coactivator (PGC) from Tox21 10K library - cell viability counter screen (AID 1224840; active means well fitted cell-killing curve with a large enough effect in the repeat runs, not every such curve was filed as active; further: nearly all actives have a fitted effect of over 40% in size; further: potency means the concentration at half of the fitted maximal effect)
Summary of the method: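 PGC/ERR cells (2,000/well) plated 6 h, then compound-treated for 17.5 h at 37 C. Viability measured by CellTiter-Fluor fluorescence after 30 min at 37 C, multiplexed with the pathway assay.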

[8] = biological target: Thyrotropin receptor (Homo sapiens) (UniProt P16473); experiment: qHTS assay to identify small molecule agonists of the thyroid stimulating hormone receptor (TSHR) signaling pathway (AID 1224843; calls by dose curve; further: nearly all actives have a fitted effect of over 45% in size)
Thyrotropin receptor (Homo sapiens), sequence (P16473 whole entry, looked up): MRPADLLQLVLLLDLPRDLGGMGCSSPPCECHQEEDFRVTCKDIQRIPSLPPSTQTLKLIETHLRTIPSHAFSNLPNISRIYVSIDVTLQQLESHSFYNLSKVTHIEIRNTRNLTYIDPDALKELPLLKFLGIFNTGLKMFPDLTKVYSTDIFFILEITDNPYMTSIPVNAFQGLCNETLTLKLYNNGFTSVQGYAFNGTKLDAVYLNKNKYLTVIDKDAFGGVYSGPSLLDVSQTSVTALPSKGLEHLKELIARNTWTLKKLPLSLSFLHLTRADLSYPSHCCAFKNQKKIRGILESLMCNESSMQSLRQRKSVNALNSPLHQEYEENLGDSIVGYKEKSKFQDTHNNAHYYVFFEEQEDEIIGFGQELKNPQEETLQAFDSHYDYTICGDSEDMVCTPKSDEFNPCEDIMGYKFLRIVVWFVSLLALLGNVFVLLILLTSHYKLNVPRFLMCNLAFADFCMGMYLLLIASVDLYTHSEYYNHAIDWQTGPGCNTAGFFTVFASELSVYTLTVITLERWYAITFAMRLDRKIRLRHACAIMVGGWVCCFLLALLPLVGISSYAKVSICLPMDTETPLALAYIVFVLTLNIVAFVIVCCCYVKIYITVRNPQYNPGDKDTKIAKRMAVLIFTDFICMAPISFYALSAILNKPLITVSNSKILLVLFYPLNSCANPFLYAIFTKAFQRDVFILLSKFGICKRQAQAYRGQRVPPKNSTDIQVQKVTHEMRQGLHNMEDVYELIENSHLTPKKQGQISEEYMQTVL
Summary of the method: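 Steps: seed 800 TSHR-HEK293 cells per well; add test compound and hold 30 min at ambient temperature; dispense cAMP-d2 then anti-cAMP cryptate; incubate 1 h at ambient; measure fluorescence intensity.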

[9] = qHTS assay to identify small molecule antagonists of the retinoic acid receptor (RAR) signaling pathway (AID 1159552; further: nearly all actives have a fitted effect of over 50% in size; further: potency means the concentration at half of the fitted maximal effect)
Summary of the method: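 Retinol signaling pathway inhibitors screened in C3RL4 RARE-luciferase reporter cells seeded overnight at 37 C, then compounds added with 1 uM (final) retinol as pathway substrate. After 6 hr at 37 C, luciferase luminescence read after 30 min at room temperature.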

[10] = qHTS assay to identify small molecule antagonists of the estrogen related receptor signaling pathway with the pleiotropic PPARgamma coactivator (PGC) from Tox21 10K library (AID 1224841; call rule not given here; further: actives are mostly falling curves and most rising ones were filed inactive; nearly all actives have a fitted effect of over 50% in size; further: potency means the concentration at half of the fitted maximal effect)
Summary of the method: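 PGC/ERR cell line, 2,000 cells/well, pre-incubated 6 hours at 37 C, then exposed to compounds for 18 hours at 37 C; luciferase read with One-Glo luminescence after 30 min at room temperature.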

[11] = qHTS assay to identify small molecule agonists of the estrogen related receptor signaling pathway with the pleiotropic PPARgamma coactivator (PGC) from Tox21 10K library (AID 1224842); further: nearly all actives have a fitted effect of over 15% in size; further: potency means the concentration at half of the fitted maximal effect
Summary of the method: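 PGC/ERR reporter cell line, 2,000 cells per well, incubated 6 h at 37 C before 23 nL compound in DMSO was added. After 18 h at 37 C, One-Glo luminescence read following 30 min at room temperature.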

[12] = qHTS assay to identify small molecule antagonists of the constitutive androstane receptor (CAR) signaling pathway - cell viability counter screen (AID 1224837); further: nearly all actives have a fitted effect of over 45% in size; further: potency means the concentration at half of the fitted maximal effect
Summary of the method: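 HepG2 cells stably carrying hCAR and CYP2B6-2.2kb reporter, stimulated with 50 nM CITCO and compounds at 15 concentrations for 23 h at 37 C. Viability measured by CellTiter-Fluor fluorescence.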

[13] = qHTS assay to identify small molecule agonists of the retinoic acid receptor (RAR) signaling pathway (AID 1159553); further: potency means the concentration at half of the fitted maximal effect
Summary of the method: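 C3RL4 RARE-luciferase cells were seeded at 1,000/well and grown overnight at 37 C, then exposed to compounds for 6 hr at 37 C, 5% CO2. Luciferase reagent was added and luminescence was read after 30 min at room temperature.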

[14] = qHTS assay to identify small molecule agonists of the estrogen related receptor (ERR) signaling pathway (AID 1224820)
Summary of the method: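 ERR reporter cells (NTP line) plated 2,000/well, incubated 6 h at 37 C/5% CO2, then pinned with compounds in DMSO and held 18 h at 37 C. One-Glo added; luminescence read after 30 min at room temperature.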

[15] = test system: estrogen-related receptor alpha (ERRalpha) with PGC-1alpha coactivator, human; experiment: qHTS assay to identify small molecule antagonists of the estrogen related receptor signaling pathway with the pleiotropic PPARgamma coactivator (PGC) (AID 1224821; calls by dose curve;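 further: series mostly up to about 46 µM; lower luminescence signal means antagonism of PGC/ERR signalling; nearly all actives have a fitted effect of over 50% in size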)
Summary of the method: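 Cells engineered for PGC/ERR signalling (line from NTP) were plated 6 h at 37 C/5% CO2, then exposed to DMSO-dissolved compound for 18 h at 37 C. Luciferase activity was read by One-Glo luminescence after 30 min at room temperature.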

[16] = qHTS assay to identify small molecule antagonists of the estrogen related receptor signaling pathway with the pleiotropic PPARgamma coactivator (PGC) cell viability counter screen (AID 1224822; further: series mostly up to about 46 µM)
Summary of the method: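 PGC/ERR cells rested 6 h, then compound-treated 17.5 h at 37 C. CellTiter-Fluor added for 30 min at 37 C, viability measured by fluorescence intensity.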

[17] = qHTS assay to identify small molecule agonists of the estrogen related receptor signaling pathway with the pleiotropic PPARgamma coactivator (PGC) (AID 1224823)
Summary of the method: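 PGC/ERR reporter cells were seeded, rested 6 h at 37 C/5% CO2, then exposed to compounds in DMSO by pin transfer for 18 h at 37 C. Luciferase activity was read as luminescence after One-Glo reagent and 30 min at room temperature.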

[18] = qHTS assay to identify small molecule antagonists of the estrogen related receptor (ERR) signaling pathway - cell viability counter screen (AID 1224818); further: series mostly up to about 46 µM
Summary of the method: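 ERR cells, 2,000 per well, compound added after 6 h and incubated 17.5 h at 37 C. Viability read by CellTiter-Fluor fluorescence after a further 30 min at 37 C.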

[19] = qHTS assay to identify small molecule antagonists of the estrogen related receptor (ERR) signaling pathway (AID 1224819;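 further: luminescence from an ERR-driven luciferase reporter measured with One-Glo reagent; series mostly up to about 46 µM; nearly all actives have a fitted effect of over 50% in size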)
Summary of the method: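 ERR reporter cell line (NTP) plated at 2,000 cells/well, settled 6 h at 37C/5% CO2, then exposed to LOPAC compounds for 18 h at 37C. One-Glo luciferase luminescence read after 30 min at room temperature.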

Measured: Potency

O=C(O)c1cc(O)c2c(c1)C(=O)c1cccc(O)c1C2=O
inactive: [1] | [2] | [3] | [4] | [5] | [6] | [7] | [8]

CCN(CCC#N)c1ccc(N=Nc2c(Cl)cc([N+](=O)[O-])cc2Cl)cc1
active: [2] 15.4 µM | [3] 63.3 µM
inactive: [1] | [9] | [5] | [6] | [10] | [11]

C[C@@H]1C[C@H]2[C@@H]3CCC4=CC(=O)C=C[C@]4(C)[C@@]3(Cl)[C@@H](O)C[C@]2(C)[C@@]1(OC(=O)c1ccco1)C(=O)CCl
inactive: [1] | [3] | [4] | [12] | [11] | [8]
active: [2] 23.7 µM | [10] 23.7 µM

Cc1ccc(O)c2ncccc12
active: [2] 16.8 µM | [12] 11.9 µM | [5] 13.3 µM | [7] 23.7 µM
inactive: [1] | [9] | [3] | [6] | [11] | [8]

CCN(Cc1cccnc1)C(=O)c1cccc(Cl)c1[C@]1(C)C(=O)N(Cc2ccc(OC)cc2OC)c2ccc(Cl)cc21
inactive: [1] | [3] | [12] | [5] | [6]
active: [2] 28.6 µM

O=C1c2c(O)ccc(Nc3ccc(CCO)cc3)c2C(=O)c2c([N+](=O)[O-])ccc(O)c21
active: [2] 38.6 µM | [3] 17.8 µM | [6] 27.3 µM
inactive: [9] | [5]

COc1cccc2c1C(=O)c1c(O)c3c(c(O)c1C2=O)C[C@@](O)(C(=O)CO)C[C@@H]3O[C@H]1C[C@H](N)[C@H](O[C@@H]2CCCCO2)[C@H](C)O1
active: [2] 9.44 µM | [4] 7.5 µM | [12] 8.41 µM | [11] 0.422 µM
inactive: [13] | [6] | [10] | [8]

COc1c(C)c2c(c(O)c1C/C=C(\C)CCC(=O)O)C(=O)OC2
inactive: [9] | [13] | [3] | [4] | [12] | [7] | [11]
active: [10] 2.66 µM

OCCN1CCN(CC/C=C2/c3ccccc3Sc3ccc(C(F)(F)F)cc32)CC1
active: [9] 26.6 µM | [2] 29.8 µM | [7] 29.8 µM | [10] 29.8 µM
inactive: [14] | [15] | [16] | [17] | [3] | [11] | [8]

CN(C)[C@@H]1C(=O)C(C(N)=O)=C(O)[C@@]2(O)C(=O)C3=C(O)c4c(O)cccc4C[C@H]3C[C@@H]12
active: [10] 26.6 µM
inactive: [9] | [13] | [2] | [3] | [4] | [12] | [5] | [7] | [11]

CCCCCCCCCCCCCCCS(=O)(=O)Oc1ccccc1
inactive: [9] | [13] | [2] | [3] | [4] | [12] | [5] | [6] | [7]

C=CC(=O)OCCn1c(=O)n(CCOC(=O)C=C)c(=O)n(CCOC(=O)C=C)c1=O
inactive: [3] | [6] | [11]
active: [2] 17.2 µM | [4] 48.6 µM | [7] 15.4 µM | [10] 15.4 µM

CCCCCCCCCCn1cc[n+](CCCCCCCCCC)c1C
active: [9] 24.4 µM | [2] 27.3 µM | [4] 30.7 µM | [12] 54.5 µM | [5] 30.7 µM | [7] 27.3 µM | [10] 27.3 µM
inactive: [6] | [11]

O=C(Nc1cccc([N+](=O)[O-])c1)c1cc2ccccc2cc1O
active: [13] 0.969 µM | [2] 4.33 µM | [3] 1.59 µM | [12] 9.69 µM | [6] 2.43 µM | [7] 3.86 µM
inactive: [9] | [11]

Cc1ccc(O)c(C(C)(C)C)c1
inactive: [2] | [3] | [4] | [12] | [5] | [6] | [7] | [8]

OC1(c2ccc(Cl)c(C(F)(F)F)c2)CCN(CCCC(c2ccc(F)cc2)c2ccc(F)cc2)CC1
active: [9] 26.6 µM | [2] 21.1 µM | [4] 23.7 µM | [5] 13.3 µM | [7] 18.8 µM | [10] 29.8 µM
inactive: [3] | [6] | [11]

COCCCC/C(=N\OCCN)c1ccc(C(F)(F)F)cc1
inactive: [13] | [18] | [19] | [14] | [15] | [16] | [17] | [2] | [3] | [4] | [7] | [11] | [8]
active: [9] 23.7 µM | [10] 2.98 µM
